# Laboratory results reported in the supplement of paper PMC12282887.
# ± gives the standard deviation of the averaged measurements.
# Legend:
# Experiment in all cases: promoter activity interaction Z-score (Lux/OD deviation from empty-vector control); higher = stronger promoter induction by the compound
# [1] = test system: E. coli BW25113 acrABp lux reporter
# Summary of the method: (§1)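 E. coli BW25113, as wild type or one of three single-gene deletion strains, carried low-copy luxCDABE promoter reporters and grew in 40 µl LB Lennox in 384-well plates at 37°C, with OD600 and luminescence read every 30 min for 12 h. Each compound was run at four 1:2 dilutions in biological duplicates, integration spanned 0–8 h for wild type and 1–9 h for deletion strains, and wells under 10% of the median growth value were dropped. The score is the Z-transformed residual of growth-normalised luminescence fitted against a control.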
# [2] = test system: E. coli BW25113 marRABp lux reporter
# Summary of the method: as §1
# [3] = test system: E. coli BW25113 micFp lux reporter
# Summary of the method: as §1
# [4] = test system: E. coli BW25113 ompFp lux reporter
# Summary of the method: as §1
# [5] = test system: E. coli BW25113 robp lux reporter
# Summary of the method: as §1
# [6] = test system: E. coli BW25113 soxSp lux reporter
# Summary of the method: as §1
# [7] = test system: E. coli BW25113 tolCp lux reporter
# Summary of the method: as §1
# [8] = 40.6 µg/ml, genetic background: wild type
# [9] = 40.6 µg/ml, genetic background: ΔmarA
# [10] = 40.6 µg/ml, genetic background: Δrob
# [11] = 40.6 µg/ml, genetic background: ΔsoxS
# [12] = 81.1 µg/ml, genetic background: wild type
# [13] = 81.1 µg/ml, genetic background: ΔmarA
# [14] = 81.1 µg/ml, genetic background: Δrob
# [15] = 81.1 µg/ml, genetic background: ΔsoxS
# [16] = 162.2 µg/ml, genetic background: wild type
# [17] = 162.2 µg/ml, genetic background: ΔmarA
# [18] = 162.2 µg/ml, genetic background: Δrob
# [19] = 162.2 µg/ml, genetic background: ΔsoxS
# [20] = 324.4 µg/ml, genetic background: wild type
# [21] = 324.4 µg/ml, genetic background: ΔmarA
# [22] = 324.4 µg/ml, genetic background: Δrob
# [23] = 324.4 µg/ml, genetic background: ΔsoxS
smiles,measurement,setting,value
C=C[C@H]1CN2CC[C@H]1C[C@H]2[C@H](O)c1ccnc2ccc(OC)cc12 [Quinine],promoter activity interaction Z-score,[1]; [8],-0.0276 ± 0.14
same,promoter activity interaction Z-score,[1]; [9],0.379 ± 1.7
same,promoter activity interaction Z-score,[1]; [10],-0.214 ± 0.025
same,promoter activity interaction Z-score,[1]; [11],-0.207 ± 0.36
same,promoter activity interaction Z-score,[1]; [12],-0.0617 ± 0.23
same,promoter activity interaction Z-score,[1]; [13],0.66 ± 0.57
same,promoter activity interaction Z-score,[1]; [14],-0.0693 ± 0.15
same,promoter activity interaction Z-score,[1]; [15],0.146 ± 0.074
same,promoter activity interaction Z-score,[1]; [16],-0.321 ± 0.19
same,promoter activity interaction Z-score,[1]; [17],-0.122 ± 1
same,promoter activity interaction Z-score,[1]; [18],0.00483 ± 0.12
same,promoter activity interaction Z-score,[1]; [19],-0.386 ± 0.088
same,promoter activity interaction Z-score,[1]; [20],-0.269 ± 0.44
same,promoter activity interaction Z-score,[1]; [21],-0.173 ± 0.094
same,promoter activity interaction Z-score,[1]; [22],0.046 ± 0.023
same,promoter activity interaction Z-score,[1]; [23],-0.181 ± 0.2
same,promoter activity interaction Z-score,[2]; [8],0.0904 ± 0.38
same,promoter activity interaction Z-score,[2]; [9],-0.307 ± 0.24
same,promoter activity interaction Z-score,[2]; [10],-0.00554 ± 0.082
same,promoter activity interaction Z-score,[2]; [11],-0.106 ± 0.073
same,promoter activity interaction Z-score,[2]; [12],-0.119 ± 0.029
same,promoter activity interaction Z-score,[2]; [13],0.197 ± 0.19
same,promoter activity interaction Z-score,[2]; [14],-0.0844 ± 0.1
same,promoter activity interaction Z-score,[2]; [15],0.0817 ± 0.18
same,promoter activity interaction Z-score,[2]; [16],-0.16 ± 0.05
same,promoter activity interaction Z-score,[2]; [17],0.254 ± 0.062
same,promoter activity interaction Z-score,[2]; [18],-0.151 ± 0.3
same,promoter activity interaction Z-score,[2]; [19],-0.0309 ± 0.098
same,promoter activity interaction Z-score,[2]; [20],1.1 ± 0.12
same,promoter activity interaction Z-score,[2]; [21],1.18 ± 0.12
same,promoter activity interaction Z-score,[2]; [22],-0.164 ± 0.17
same,promoter activity interaction Z-score,[2]; [23],0.579 ± 0.51
same,promoter activity interaction Z-score,[3]; [8],0.322 ± 0.35
same,promoter activity interaction Z-score,[3]; [9],0.0116 ± 0.1
same,promoter activity interaction Z-score,[3]; [10],-0.133 ± 0.038
same,promoter activity interaction Z-score,[3]; [11],-0.0747 ± 0.16
same,promoter activity interaction Z-score,[3]; [12],0.106 ± 0.04
same,promoter activity interaction Z-score,[3]; [13],0.118 ± 0.17
same,promoter activity interaction Z-score,[3]; [14],-0.0678 ± 0.18
same,promoter activity interaction Z-score,[3]; [15],0.253 ± 0.078
same,promoter activity interaction Z-score,[3]; [16],0.0719 ± 0.29
same,promoter activity interaction Z-score,[3]; [17],0.23 ± 0.0035
same,promoter activity interaction Z-score,[3]; [18],0.137 ± 0.068
same,promoter activity interaction Z-score,[3]; [19],0.356 ± 0.086
same,promoter activity interaction Z-score,[3]; [20],0.7474 ± 0.0019
same,promoter activity interaction Z-score,[3]; [21],0.582 ± 0.025
same,promoter activity interaction Z-score,[3]; [22],0.201 ± 0.17
same,promoter activity interaction Z-score,[3]; [23],1.13 ± 0.047
same,promoter activity interaction Z-score,[4]; [8],0.0547 ± 0.22
same,promoter activity interaction Z-score,[4]; [9],-0.33 ± 0.1
same,promoter activity interaction Z-score,[4]; [10],-0.566 ± 0.33
same,promoter activity interaction Z-score,[4]; [11],0.39 ± 0.047
same,promoter activity interaction Z-score,[4]; [12],-0.0322 ± 0.074
same,promoter activity interaction Z-score,[4]; [13],0.401 ± 0.48
same,promoter activity interaction Z-score,[4]; [14],0.0636 ± 0.022
same,promoter activity interaction Z-score,[4]; [15],0.369 ± 0.07
same,promoter activity interaction Z-score,[4]; [16],-0.435 ± 0.35
same,promoter activity interaction Z-score,[4]; [17],-0.0896 ± 0.32
same,promoter activity interaction Z-score,[4]; [18],0.318 ± 0.14
same,promoter activity interaction Z-score,[4]; [19],-0.194 ± 0.092
same,promoter activity interaction Z-score,[4]; [20],-0.15 ± 0.097
same,promoter activity interaction Z-score,[4]; [21],0.352 ± 0.51
same,promoter activity interaction Z-score,[4]; [22],-0.0516 ± 0.19
same,promoter activity interaction Z-score,[4]; [23],-0.0712 ± 0.12
same,promoter activity interaction Z-score,[5]; [8],0.233 ± 0.19
same,promoter activity interaction Z-score,[5]; [9],-0.32 ± 0.61
same,promoter activity interaction Z-score,[5]; [10],-0.0483 ± 0.15
same,promoter activity interaction Z-score,[5]; [11],0.121 ± 0.51
same,promoter activity interaction Z-score,[5]; [12],-0.103 ± 0.11
same,promoter activity interaction Z-score,[5]; [13],0.432 ± 0.065
same,promoter activity interaction Z-score,[5]; [14],0.674 ± 0.12
same,promoter activity interaction Z-score,[5]; [15],0.933 ± 0.31
same,promoter activity interaction Z-score,[5]; [16],-0.361 ± 0.36
same,promoter activity interaction Z-score,[5]; [17],0.246 ± 0.82
same,promoter activity interaction Z-score,[5]; [18],0.504 ± 0.18
same,promoter activity interaction Z-score,[5]; [19],0.352 ± 0.57
same,promoter activity interaction Z-score,[5]; [20],-0.236 ± 0.25
same,promoter activity interaction Z-score,[5]; [21],0.371 ± 0.84
same,promoter activity interaction Z-score,[5]; [22],0.206 ± 0.3
same,promoter activity interaction Z-score,[5]; [23],-0.277 ± 1.1
same,promoter activity interaction Z-score,[6]; [8],-0.2102 ± 0.00085
same,promoter activity interaction Z-score,[6]; [9],-0.278 ± 0.015
same,promoter activity interaction Z-score,[6]; [10],-0.273 ± 0.13
same,promoter activity interaction Z-score,[6]; [11],-0.121 ± 0.17
same,promoter activity interaction Z-score,[6]; [12],-0.286 ± 0.043
same,promoter activity interaction Z-score,[6]; [13],-0.134 ± 0.031
same,promoter activity interaction Z-score,[6]; [14],-0.188 ± 0.032
same,promoter activity interaction Z-score,[6]; [15],-0.041 ± 0.2
same,promoter activity interaction Z-score,[6]; [16],-0.297 ± 0.031
same,promoter activity interaction Z-score,[6]; [17],-0.177 ± 0.0058
same,promoter activity interaction Z-score,[6]; [18],0.0402 ± 0.16
same,promoter activity interaction Z-score,[6]; [19],-0.15 ± 0.37
same,promoter activity interaction Z-score,[6]; [20],-0.241 ± 0.021
same,promoter activity interaction Z-score,[6]; [21],-0.171 ± 0.066
same,promoter activity interaction Z-score,[6]; [22],-0.243 ± 0.11
same,promoter activity interaction Z-score,[6]; [23],-0.272 ± 0.35
same,promoter activity interaction Z-score,[7]; [8],-0.906 ± 1
same,promoter activity interaction Z-score,[7]; [9],-0.418 ± 0.34
same,promoter activity interaction Z-score,[7]; [10],0.214 ± 1.5
same,promoter activity interaction Z-score,[7]; [11],-0.701 ± 0.52
same,promoter activity interaction Z-score,[7]; [12],-0.18 ± 0.28
same,promoter activity interaction Z-score,[7]; [13],0.28 ± 0.4
same,promoter activity interaction Z-score,[7]; [14],-0.738 ± 0.76
same,promoter activity interaction Z-score,[7]; [15],-0.512 ± 0.23
same,promoter activity interaction Z-score,[7]; [16],-0.157 ± 0.39
same,promoter activity interaction Z-score,[7]; [17],0.0619 ± 0.15
same,promoter activity interaction Z-score,[7]; [18],-0.0757 ± 0.051
same,promoter activity interaction Z-score,[7]; [19],-0.611 ± 1.3
same,promoter activity interaction Z-score,[7]; [20],-0.913 ± 0.14
same,promoter activity interaction Z-score,[7]; [21],0.586 ± 1.1
same,promoter activity interaction Z-score,[7]; [22],-0.0963 ± 1.2
same,promoter activity interaction Z-score,[7]; [23],0.127 ± 0.016
